Screens from PubChem.
The list is not random: actives were taken first. Their share in the collection is about 4.7%.
TRHR PAM = allosteric enhancers of human TRH receptor; P34981; TRHR cells, fluo-8 calcium fluorescence, EC20 TRH enhancement; enhancement, % at 2 µM; 360,000 compounds, 0.66% hits; in the data active = enhancement above about 30%; also: 0% is about no effect
Target sequence (P34981 whole entry, looked up): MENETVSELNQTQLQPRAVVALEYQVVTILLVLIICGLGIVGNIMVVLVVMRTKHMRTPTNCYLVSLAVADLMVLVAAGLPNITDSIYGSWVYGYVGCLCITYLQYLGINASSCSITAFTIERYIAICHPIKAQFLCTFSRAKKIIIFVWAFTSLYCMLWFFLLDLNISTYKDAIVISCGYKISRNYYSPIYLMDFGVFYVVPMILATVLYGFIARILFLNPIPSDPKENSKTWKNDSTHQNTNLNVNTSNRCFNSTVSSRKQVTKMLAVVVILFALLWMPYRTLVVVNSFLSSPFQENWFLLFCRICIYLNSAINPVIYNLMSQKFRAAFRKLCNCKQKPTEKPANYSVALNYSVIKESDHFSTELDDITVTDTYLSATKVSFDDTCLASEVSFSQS
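Enhancer read-out: after compound pinning and an initial kinetic agonist-mode read, an EC20 of TRH (10 nM final) was injected and fluo-8 calcium signal (Ex 480/Em 530) followed at 1 s/cycle for 100 cycles in TRHR-expressing cells.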
D1 antagonist = antagonists of human D1 dopamine receptor | P21728 | HEK293 TREx D1 cells, calcium flux, dopamine EC80; stronger effect = lower value | activity change, negative = inhibition, % at 10 µM | 360,000 compounds, 3.2% hits; in the data active = activity change below about -30%; also: % is scaled to controls: 0 for no effect and ±100 for the full control effect
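HEK293 T-REx cells expressing inducible, force-coupled D1 receptor; no-wash Ca dye, 30–90 min RT. Cmpd → 180 s read at 1 Hz → EC80 DA → 180 s read.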
TRHR ag = TRH receptor (human) agonism | P34981 | TRHR cells, calcium flux fluo-8, FDSS agonist mode | activation, % at 2 µM | 360,000 compounds, 0.18% hits | AID 493084; also: 0% is about no effect
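In this calcium-flux screen, cells bearing human TRHR are dye-loaded with fluo-8, baselined for 10 cycles, then exposed to library compounds; positive kinetic calcium responses during the agonist phase mark hits, with TRH as control.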
D1 PAM = potentiators of human D1 dopamine receptor. potentiation, % at 10 µM. HEK293 TREx D1 cells, calcium flux, dopamine EC20 potentiation. P21728. 360,000 compounds, 0.036% hits; in the data active = potentiation above about 30%; also: 0% is about no effect
D1 ag = agonists of human D1 dopamine receptor; activation, % at 2 µM; HEK293 T-REx D1 cells, calcium flux, agonist mode; 360,000 compounds, 1% hits; P21728; AID 504660; also: 0% is about no effect
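Inducible HEK293 T-REx D1 cells, force-coupled to calcium signalling, were plated at 4000 cells/well with tetracycline and held overnight at 30 C. After no-wash calcium dye loading, compound-evoked calcium rise over 180 s flagged agonists.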
Numbers without * were called inactive; · = not tested or not shown. Rule as the data show it, unless noted: active = activation above about 30%; inactive = the rest.

SMILES | TRHR PAM | D1 antagonist | TRHR ag | D1 PAM | D1 ag
CC1CCCCN1CCCNC(=O)c1cc(Sc2ccc(Cl)cc2)nc2ccccc12 (stereo unspecified) | -2 | -20 | 0 | -4 | 16
CCC(=O)Nc1ccc2c(c1)Cc1cc(NC(=O)CC)ccc1-2 | -6 | -7 | -1 | -9 | 0
Cc1cc(-c2nnc3n2N=C(c2ccccc2)CS3)n[nH]1 | 0 | 24 | 0 | -8 | 0
COc1ccc(OC)c(C(=O)NC(CC(N)=O)c2ccc(NCc3ccc(F)c(F)c3)c([N+](=O)[O-])c2)c1 (stereo unspecified) | 36* | 19 | 0 | 1 | 2
CCOC(=O)C1CCCN(C(=O)c2ccc3c(c2)NC(=O)C(N2CCOCC2)S3)C1 (stereo unspecified) | -6 | -31* | -1 | -1 | 0
Cc1ccc(NC(=O)CSc2nc3c(oc4ccccc43)c(=O)n2-c2ccc(F)cc2)c(C)c1 | -2 | -3 | 1 | 3 | 2
CN1CCN(C(=O)Nc2cccc(Cl)c2)c2cccnc21 | 4 | -23 | -2 | -3 | 47*
Fc1cccc(Cl)c1Cn1nnc(-c2ccc3c(c2)OCO3)n1 | -2 | 14 | 1 | 0 | 18
CCC(=O)N1c2ccccc2CC1C(=O)NCCN1CCN(c2cccc(C(F)(F)F)c2)CC1 (stereo unspecified) | 0 | -11 | 0 | 0 | 4
Cc1ccc(CNC(=O)C2CCN(S(=O)(=O)c3c(C)noc3/C=C/c3ccco3)CC2)cc1 | 5 | -48* | 0 | -10 | 9
CCOC(=O)CNc1ncc(C(F)(F)F)cc1Cl | 1 | 20 | 0 | -4 | 4
Fc1cccc(Cl)c1CSc1nnnn1-c1ccc2c(c1)OCO2 | -11 | -32* | 0 | -6 | 8
O=C(CSc1ccc2ccccc2c1)Nc1ccncc1 | 0 | · | 0 | -4 | 12
O=C(Nc1ccccc1)Nc1ccc2snnc2c1 | -7 | -52* | 3 | -5 | 25
CCN(CC)CCNC(=O)c1ccc2c(=O)n(C3CCCC3)c(=S)[nH]c2c1 | -2 | -40* | 0 | -16 | 30*
Cc1ccc(C)c(NC(=O)Cn2c(=O)n(Cc3ccco3)c(=O)c3ccc(C(=O)NC4CCCC4)cc32)c1 | 4 | 0 | 1 | 7 | 1
COC(=O)c1ccc(OCCOc2ccccc2)cc1 | -3 | -13 | 0 | -2 | 3
CCc1ccccc1N1CC(c2nc3ccccc3n2CCOc2ccc(Cl)c(C)c2)CC1=O (stereo unspecified) | 6 | 11 | -1 | 0 | 26
CCN(C(=O)c1cc2c(s1)-c1ccccc1OC2)c1cc(Cl)ccc1OC | -5 | 0 | 0 | -3 | 5
Nc1c(C(=O)NCc2ccccc2)nnn1Cc1ccccc1 | 34* | 4 | 1 | · | 9
COc1cc2[nH]c(Cl)c([N+](=O)[O-])c2cc1OC | 13 | -31* | 1 | -8 | 1
CCCn1c(=O)c2sccc2n2c(CCCC(=O)Nc3cccc(CC)c3)nnc12 | -6 | -4 | 0 | -1 | 3
COc1ccccc1NC(=O)c1cccs1 | -1 | -9 | 0 | -7 | 4
CCN1CCN(c2c(S(=O)(=O)c3ccc(C)c(C)c3)cnc3cc(OC)c(OC)cc23)CC1 | 4 | -66* | 0 | -8 | 0
C/C(=N\NS(=O)(=O)c1ccc([N+](=O)[O-])cc1)c1ccc2c(c1)OCO2 | 2 | -31* | -1 | 11 | 5
SMILES | TRHR PAM | D1 antagonist | TRHR ag | D1 PAM | D1 ag
COc1ccc(NC(=O)Nc2cnccn2)c(OC)c1 | -5 | -4 | 0 | -9 | 2
COc1ccc(NC(=O)c2nnn(Cc3nc(-c4cc(Br)ccc4OC)oc3C)c2C)cc1 | 11 | 4 | 0 | 3 | -2
N#C/C(=C\c1ccc(OCC(N)=O)cc1)C(=O)NC1CC1 | -1 | -36* | 1 | -17 | -1
Cc1ccc(C)c(NC(=O)c2ccccc2NS(=O)(=O)c2cc([N+](=O)[O-])ccc2C)c1 | -8 | -50* | 1 | -11 | 28
CCOc1ccc(N2CC(C(=O)Nc3ccccn3)CC2=O)cc1 (stereo unspecified) | -2 | -36* | 0 | -9 | -1
CCSc1nnc(NC(=O)Cc2ccc(OC)c(OC)c2)s1 | -5 | -33* | 0 | -9 | 2
Cc1nc(-c2cccc(NC(=O)Nc3ccc([N+](=O)[O-])cc3)c2)no1 | -9 | -45* | 2 | -6 | 25
CC(C)c1ccc(NC(=O)C2CCN(S(=O)(=O)c3cccc4nonc34)CC2)cc1 | 3 | 3 | -1 | 1 | 0
Cc1ccc(CSCCNC(=O)CN(c2cccc(C)c2C)S(=O)(=O)c2ccccc2)cc1 | -7 | -6 | 3 | -1 | 17
Cc1ccc(CN2CCN(CC(=O)NC(C)CCc3ccccc3)C2=O)cc1 (stereo unspecified) | 19 | -2 | -1 | · | 5
CCOC(=O)c1ccc(COC(=O)CNC(=O)CNC(=O)Cc2ccccc2)cc1 | 2 | 6 | -1 | -1 | 3
COc1ccccc1NC(=O)CSc1nnc2c3ccccc3n(C(C)C)c2n1 | 16 | -6 | -1 | -2 | 1
Cc1cc(/C=C2\NC(=S)N(C)C2=O)ccc1N1CCCC1 | 32* | -45* | 142* | 7 | 331*
CN(C)c1ccc(CNC(=O)CN2C(=O)CCn3nc(-c4cn(C)c5ccccc45)cc32)cc1 | 0 | -4 | 0 | 0 | 2
CCCCNC(=O)c1ccc(N2CCC3(CC2)OCCO3)c([N+](=O)[O-])c1 | 1 | -50* | 0 | -6 | 2
CCN1C(=O)N/C(=C/c2ccc(C)o2)C1=O | -1 | 7 | 0 | -4 | 6
CCc1nnc(NC(=O)CSCc2cc(=O)c3ccc(C)cc3[nH]2)s1 | 6 | -2 | 0 | -1 | 4
CCc1ccc(C2c3c(n[nH]c3C)C(=O)N2c2ccc(C)cc2)cc1 (stereo unspecified) | 2 | -11 | 0 | 6 | 0
CCOc1ccccc1OCCCOc1ccc(C)cc1Br | 2 | 5 | 0 | 3 | 3
Cc1ccc(-c2nc3cc(Cl)ccc3o2)cc1NC(=O)COc1ccc(F)cc1 | -3 | -6 | 0 | 0 | -1
Cc1cc(C(=O)CSc2nnc3c(Cl)cc(Cl)cn23)c(C)n1C | -4 | -31* | 0 | 3 | 1
COc1cc(/C=C2\NC(=S)N(C)C2=O)ccc1O | -1 | -5 | 10 | -2 | 16
CSc1ncc(Cl)c(C(=O)Nc2nnc(SC)s2)n1 | 1 | 8 | 0 | 1 | 1
COc1ccc(CCNC(=O)c2cc(-c3ccc(C)cc3O)n[nH]2)cc1OC | 28 | -1 | 0 | -4 | 4
Cc1ccc(NCc2cccn2-c2nnc(N3CCC(C(=O)NCCc4ccccc4)CC3)s2)cc1 | 5 | 9 | 0 | 0 | -2
Cc1ccc(C(=O)CC2(O)C(=O)N(Cc3ccccc3)c3ccccc32)c(C)c1 (stereo unspecified) | 0 | -15 | 0 | 12 | 58*
